This is a sample that favours compounds with a hit; in the whole collection about 1.3% have one here.
NCOA1 inh = inhibitors of human steroid receptor coactivator 1 (SRC1); Q15788; HEK293 GAL4-SRC1 luciferase reporter, luminescence; inhibition, % at 3.6 µM; 360,000 tested, 0.12% active; AID 588354;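 active = inhibition above the campaign mean plus 3 SD, with each screening campaign given its own cutoff, cut at about 60% in these data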
Target sequence (Q15788 whole entry, looked up, the tested form may be a part): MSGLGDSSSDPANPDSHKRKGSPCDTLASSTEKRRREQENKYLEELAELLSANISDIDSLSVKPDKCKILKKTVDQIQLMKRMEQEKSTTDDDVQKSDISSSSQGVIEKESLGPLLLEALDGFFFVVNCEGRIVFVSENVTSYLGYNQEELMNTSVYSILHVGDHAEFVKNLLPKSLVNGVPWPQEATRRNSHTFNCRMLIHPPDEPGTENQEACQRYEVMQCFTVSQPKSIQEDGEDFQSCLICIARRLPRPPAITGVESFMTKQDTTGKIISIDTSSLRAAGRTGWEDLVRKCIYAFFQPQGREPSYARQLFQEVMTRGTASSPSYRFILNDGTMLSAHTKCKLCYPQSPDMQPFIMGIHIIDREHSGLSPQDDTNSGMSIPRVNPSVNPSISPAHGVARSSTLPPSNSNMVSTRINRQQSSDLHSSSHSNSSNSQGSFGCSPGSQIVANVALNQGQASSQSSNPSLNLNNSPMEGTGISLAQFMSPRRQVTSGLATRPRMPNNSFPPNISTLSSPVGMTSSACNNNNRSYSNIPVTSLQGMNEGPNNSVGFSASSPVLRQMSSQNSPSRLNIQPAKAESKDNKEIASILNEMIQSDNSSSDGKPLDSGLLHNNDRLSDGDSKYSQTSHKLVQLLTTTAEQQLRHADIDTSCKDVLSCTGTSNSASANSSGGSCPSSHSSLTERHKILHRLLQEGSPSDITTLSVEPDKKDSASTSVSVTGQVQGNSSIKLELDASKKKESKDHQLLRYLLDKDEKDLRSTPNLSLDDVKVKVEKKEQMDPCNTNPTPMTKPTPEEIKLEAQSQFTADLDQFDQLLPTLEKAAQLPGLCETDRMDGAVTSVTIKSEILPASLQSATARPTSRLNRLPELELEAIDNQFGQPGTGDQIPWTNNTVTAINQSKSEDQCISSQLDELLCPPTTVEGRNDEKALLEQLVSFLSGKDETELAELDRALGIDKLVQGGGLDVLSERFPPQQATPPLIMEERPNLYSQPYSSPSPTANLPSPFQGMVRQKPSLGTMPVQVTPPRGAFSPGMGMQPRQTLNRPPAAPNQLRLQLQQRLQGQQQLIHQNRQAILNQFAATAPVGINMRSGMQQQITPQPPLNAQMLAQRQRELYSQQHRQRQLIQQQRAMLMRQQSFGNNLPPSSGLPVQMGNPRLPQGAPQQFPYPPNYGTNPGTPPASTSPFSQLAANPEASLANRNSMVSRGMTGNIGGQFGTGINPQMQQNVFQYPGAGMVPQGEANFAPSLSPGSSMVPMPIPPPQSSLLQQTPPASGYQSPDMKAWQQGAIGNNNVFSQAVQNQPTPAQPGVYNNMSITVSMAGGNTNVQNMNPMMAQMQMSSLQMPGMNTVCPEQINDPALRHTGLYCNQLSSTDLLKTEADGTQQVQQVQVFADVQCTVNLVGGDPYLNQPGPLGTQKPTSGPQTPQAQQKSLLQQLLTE
COUP-TFII inh = blocks human COUP-TFII nuclear receptor. 370,000 tested, 0.7% active. inhibition, % at 8.6 µM. HEK293T NGFI-A luciferase reporter, luminescence. P24468;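 active = inhibition above a per-plate cutoff, mean inhibition of test wells between control levels plus 3 SD, cut at about 38% in these data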;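 also: cells cotransfected with COUP-TFII expression vector driving the NGFI-A reporter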
LRH-1 inv ag = NR5A2 inverse agonism in reporter assay | 360,000 tested, 0.13% active | HEK293T StAR-luciferase reporter, LRH-1 transfected, 24 h | inhibition, % at 3.6 µM | O00482;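 active = inhibition above the mean inhibition of all tested compounds plus 3 SD, cut at about 73% in these data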
SRC2 inh = human SRC2 (NCOA2) inhibition | Q15596 | HEK293 GAL4-SRC2 luciferase reporter, luminescence | inhibition, % at 9 µM | 370,000 tested, 0.17% active;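 active = inhibition above the mean inhibition of all tested compounds plus 3 SD, set per campaign, cut at about 52% in these data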
NCOA3 inh = human NCOA3 inhibition; Q9Y6Q9; HEK293 GAL4-SRC3 luciferase reporter, luminescence; inhibition, % at 3.6 µM; 360,000 tested, 0.17% active;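 active = inhibition above a per-campaign cutoff, the mean of all compounds plus 3 SD, cut at about 60% in these data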;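 also: higher means less SRC3-driven luciferase light from the GAL4 reporter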
Gli-Sufu antag = blocks Gli-Sufu signaling in a luciferase reporter | Sufu-KO-LIGHT fibroblasts, Gli luciferase reporter luminescence | inhibition, % at 5 µM | 340,000 tested, 0.74% active;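 active = inhibition above about 55%, limit read from the data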
Each line names hits and unclear results; the compound was inactive in the other large screens; ! = not active in a repeat.

Cc1ccc(S(=O)(=O)C(NC(=O)c2ccccc2)=C(Cl)Cl)cc1	none
COc1ccc(NC(=O)Cc2ccc(Cl)c(Cl)c2)cn1	none
Cc1ccc(C(=O)C(c2ccccc2)N2Cc3ccccc3C2=N)cc1 (centres undefined)	Gli-Sufu antag 56 (no result: COUP-TFII inh, SRC2 inh)
CC(NC(=O)Nc1nnc(C(F)(F)F)s1)(C(F)(F)F)C(F)(F)F	COUP-TFII inh 45.0, LRH-1 inv ag 89.6, NCOA3 inh 83.5
C=C1[C@@H](O)[C@@H]2O[C@]3(CC[C@H](/C=C/[C@@H](C)[C@@H]4CC(C)=CC5(O[C@H](C[C@@](C)(O)C(=O)OC)CC[C@H]5O)O4)O3)CC[C@H]2O[C@@H]1[C@@H](O)C[C@H](C)[C@H]1OC2(CCCCO2)CC[C@H]1C (some centres undefined)	Gli-Sufu antag 90 (no result: NCOA1 inh, COUP-TFII inh, LRH-1 inv ag, SRC2 inh, NCOA3 inh)
CC(C)C(=O)NC(c1cccc([N+](=O)[O-])c1)c1ccc2cccnc2c1O (centres undefined)	Gli-Sufu antag 74
CCCC(=O)Nc1cccc(NC(=O)c2ccccc2Br)c1	SRC2 inh 52
COc1ccc(OC)c2[nH]c(C(=O)N/N=C/c3ccccc3O)cc12	Gli-Sufu antag 58.7
COc1ccc(C(=O)N/N=C(\C)c2ccccn2)cc1OC	Gli-Sufu antag 95
Cc1cc(NS(=O)(=O)C2CCN(C(=O)Cc3ccc(Cl)c(Cl)c3)CC2)no1	none (no result: NCOA1 inh, LRH-1 inv ag, NCOA3 inh, Gli-Sufu antag)
C[C@H](CCC(=O)N(c1ccccc1)c1ccccc1)CC1CCCCC1	none (no result: NCOA1 inh, LRH-1 inv ag, NCOA3 inh, Gli-Sufu antag)
O=c1cc(C(Cl)(Cl)Cl)oc2c1ccc1ccccc12	Gli-Sufu antag 65.4
O=S(=O)(c1ccc(Cl)cc1)N1CCCC1c1nc(-c2ccc(Cl)cc2)no1 (centres undefined)	SRC2 inh 95.0
O=C(N/N=C/c1ccccc1)c1ccc(CN2C(=O)c3cccc4cccc2c34)cc1	none
C[n+]1ccc(/C=C/c2ccc(Br)cc2)cc1	none
Clc1ccc(-c2c[n+](Cc3ccc(Br)cc3)c3n2CCCCC3)cc1	none
Cc1cc(C)c2sc(NNC(=O)c3ccc(S(=O)(=O)N4CCc5ccccc5C4)cc3)nc2c1	NCOA1 inh 70.5, NCOA3 inh 80.5
COc1ccc(NC(=O)/C(Cl)=C(/Cl)S(=O)Cc2ccccc2Cl)cn1 (centres undefined)	Gli-Sufu antag 72.1 (no result: NCOA1 inh, COUP-TFII inh, LRH-1 inv ag, SRC2 inh, NCOA3 inh)
Oc1ccccc1N=Nc1nc(-c2ccccc2)c(-c2ccccc2)[nH]1	NCOA1 inh 73.8, LRH-1 inv ag 98.0, NCOA3 inh 86.9, Gli-Sufu antag 93.0
CC1CC(C)CN(S(=O)(=O)c2ccc(C(=O)NCCCn3ccnc3)cc2)C1 (centres undefined)	LRH-1 inv ag 84, NCOA3 inh 62 (no result: COUP-TFII inh, SRC2 inh)
CC1=C(/C=C/C(C)=C/C=C/C(C)=C/C(=O)Nc2ccc(O)cc2)C(C)(C)CCC1	Gli-Sufu antag 70!
C/C(=N/NC(=O)c1ccc(C(C)(C)C)cc1)c1ccccn1	Gli-Sufu antag 65
CC(C)c1ccc(N2C(=O)C3C4C=CC(CC4)C3C2=O)cc1 (centres undefined)	none
Cc1cc(O)c2c(c1O)C(=O)[C@]13C(=C2O)C(=O)[C@@H]2[C@@H](O)[C@H]1[C@@H]1[C@H](O)[C@H]3C(=O)C3=C(O)c4c(O)cc(C)c(O)c4C(=O)[C@]312	NCOA1 inh 72, LRH-1 inv ag 96, NCOA3 inh 75, Gli-Sufu antag 78 (no result: COUP-TFII inh, SRC2 inh)
CCCCn1c2c(c(=N)c3ccccc31)CCC2	none
C=C1C(O)[C@@H]2O[C@]3(CC[C@H](/C=C/C(C)[C@@H]4CC(C)=CC5(O[C@H](C[C@@](C)(O)CO)CCC5O)O4)O3)CC[C@H]2O[C@@H]1C(O)CC(C)[C@H]1OC2(CCCCO2)CCC1C (some centres undefined)	Gli-Sufu antag 63 (no result: NCOA1 inh, COUP-TFII inh, LRH-1 inv ag, SRC2 inh, NCOA3 inh)
COc1ccc(-c2cn[nH]c2-c2ccc(O)cc2O)cc1	SRC2 inh 54
COCC#Cc1ccc(CC[C@H]2O[C@H]3CC[C@@H](CO)O[C@H]3C[C@H]2n2cc(C(C)(C)O)nn2)cc1	none (no result: NCOA1 inh, LRH-1 inv ag, NCOA3 inh, Gli-Sufu antag)
C#CCNC(=O)C[C@H]1C(=O)N(Cc2ccc(OC)cc2)C2=CCCC[C@@]21C(=O)OCC	none (no result: NCOA1 inh, LRH-1 inv ag, NCOA3 inh, Gli-Sufu antag)
COc1ccc(Br)cc1/C=C/C(=O)c1ccc(NC(C)=O)cc1	SRC2 inh 61.2, NCOA3 inh 71.1
Oc1c(CN2CCCCC2)cc(COCc2ccccc2)c2cccnc12	Gli-Sufu antag 92.3
O=C(Nc1ccc([N+](=O)[O-])cc1Cl)c1cc(Cl)ccc1O	Gli-Sufu antag 56
COC(=O)[C@H](CC(C)C)N(CCCc1cn(Cc2ccc(C)cc2)nn1)S(=O)(=O)c1ccccc1Br	none (no result: NCOA1 inh, LRH-1 inv ag, NCOA3 inh, Gli-Sufu antag)
COc1ccc(CN(CCC(c2ccccc2)c2ccc(OC(C)C)cc2)C(=O)CCl)cc1OC (centres undefined)	none
C=C1C(=O)OC2C1CCC(C)C1C=CC(=O)C12C (centres undefined)	none
Cc1ccc(-c2cc(-c3nnc(SCC(=O)Nc4ccccc4-c4ccccc4)n3N)[nH]n2)cc1	none (no result: NCOA1 inh, LRH-1 inv ag, NCOA3 inh, Gli-Sufu antag)
Cc1ccc2cccc(NS(=O)(=O)c3ccccc3)c2n1	SRC2 inh 75 (no result: NCOA1 inh, LRH-1 inv ag, NCOA3 inh)
Cc1ccc(-c2cc(C(=O)NN=C/C=C/c3ccco3)[nH]n2)cc1C	none (no result: NCOA1 inh, LRH-1 inv ag, NCOA3 inh, Gli-Sufu antag)
C=C1C(=O)OC2CC1C(O)CC(C)=CCCC(C)=CC(O)CC2C (centres undefined)	COUP-TFII inh 47
CCn1c(COc2ccc(C)cc2)nnc1SCc1cccc(C(F)(F)F)c1	none (no result: NCOA1 inh, LRH-1 inv ag, NCOA3 inh, Gli-Sufu antag)
COc1ccc(/C=C2\NC(=O)C(C=NCc3ccccc3)=C2O)cc1	none
COc1ccccc1C(=O)NC(=S)Nc1ccc(N2CCN(C(=O)c3ccco3)CC2)cc1	none
CC(C)CC(=O)NC(c1cccs1)c1ccc2cccnc2c1O (centres undefined)	Gli-Sufu antag 72.4 (no result: COUP-TFII inh, SRC2 inh)
CCC(=O)N1CCc2cc(Br)c(S(=O)(=O)N3CCC(C(=O)NCCCOC(C)C)CC3)cc21	none (no result: NCOA1 inh, LRH-1 inv ag, NCOA3 inh, Gli-Sufu antag)
CN(Cc1cccc2ccccc12)C(=O)c1cc(COc2c(F)cccc2F)on1	none
Cc1ccc(S(=O)(=O)/C(=C/Cl)NC(=O)c2ccccc2)cc1	SRC2 inh 61
CCC(=O)N1CCc2cc(Br)c(S(=O)(=O)NCCCN(C)Cc3ccccc3)cc21	none (no result: NCOA1 inh, LRH-1 inv ag, NCOA3 inh, Gli-Sufu antag)
COc1ccc(NS(=O)(=O)c2cccc(C(=O)N/N=C/c3cccs3)c2)cc1	none
CCN(CC)Cc1c(O)ccc2c([N+](=O)[O-])c(C)n(-c3ccc(OC)cc3)c12	NCOA1 inh 61
CCCC1CCC2(CCC(=O)N2CCO)CC1 (centres undefined)	none (no result: NCOA1 inh, LRH-1 inv ag, NCOA3 inh, Gli-Sufu antag)
CCC(=O)NC(c1cccs1)c1ccc2cccnc2c1O (centres undefined)	Gli-Sufu antag 81.4
COc1ccc(-n2cc(COC(=O)NCCc3c[nH]c4ccccc34)nn2)cc1	none (no result: NCOA1 inh, LRH-1 inv ag, NCOA3 inh, Gli-Sufu antag)
CCCCN=C(N)NC(=O)c1ccccc1	none (no result: NCOA1 inh, LRH-1 inv ag, NCOA3 inh, Gli-Sufu antag)
CN(C)c1ccc(/C=C/c2ccc3ccccc3[n+]2C)cc1	NCOA1 inh 62.8, COUP-TFII inh 71.5, LRH-1 inv ag 97.3, NCOA3 inh 70.1, Gli-Sufu antag 87.1
COc1cc(/C=N/NC(=O)c2ccc(COc3cc(C)ccc3C(C)C)cc2)cc(OC)c1O	SRC2 inh 62
O=S1(=O)Nc2c(ccc3cccnc23)-c2ccccc21	Gli-Sufu antag 82.5 (no result: COUP-TFII inh, SRC2 inh)
N#CC1=C(N)C(C#N)(C#N)C(c2cccnc2)C2CC(c3ccccc3)CC=C12 (centres undefined)	NCOA1 inh 65, NCOA3 inh 62 (no result: COUP-TFII inh, SRC2 inh)

High-throughput results as filed in PubChem BioAssay.
